From PubChem BioAssay AID890 (National Center for Advancing Translational Sciences (NCATS), 2007)
The source made the active and inactive calls. The call rests on the fitted dose curve; in most records, active means well fitted activation curve with a large enough effect; inactive means flat fitted curve, though single readings scatter.

Test: Confirmation Concentration-Response Assay for Epigenetic Modulators
Details: murine C127i cells, silenced GFP reporter derepression, imaging
From the text: NIH Molecular Libraries Screening Centers Network [MLSCN] NIH Chemical Genomics Center [NCGC] MLSCN Grant: 1 X01 MH079860-01 Assay Provider: Elisabeth D. Martinez, University of Texas SW Medical Center NCGC Assay Overview: The Locus Derepression assay detects the derepression of a GFP reporter that is stably integrated in a region of the genome of murine c127i mammary cells that is presumably silenced. GFP transcription in this construct is controlled by a CMV promoter, which normally is strong and constitutively active. However, this line was selected for lack of constitutive expression of the GFP protein. GFP production can be induced by incubating the cells with histone deacetylase or DNA methyltransferase inhibitors. Compounds that cause derepression of the locus to express GFP are identified by enumerating GFP positive cells using a laser-scanning microplate cytometer.
NCGC Assay Protocol Summary: Two hundred and fifty cells in 5 uL per well were dispensed into black, clear-bottom 1536-well plates. Twenty-three nL compound was transferred to the assay plate and cells were incubated 30 hours at 37 C. […]

## CN1CSC(=S)N(C)C1
  Potency: 7.95 µM (active)
